Drawing on PubChem BioAssay (EPA / NIEHS), this text covers AC50 and outcome for 30 molecules.

The structures appear in SMILES notation. “And” between values parts separate entries of the source, which are not always exact repeats. Equal entries are not always repeated. Records with an inconclusive call do not appear. The source made the active and inactive calls. How the source made its calls: active means hit-call score of the fitted dose curve at least 0.9, where 1 is the maximum; inconclusive means response in the unintended direction; inactive means score below 0.9.

One may read the AC50 as the midpoint of the concentration-response curve, whichever way the signal moves.

Sequence of guinea pig Serotonin, 5-Hydroxytryptamine Receptor 4 (5HT4), HTR4 (gene 100135548) (O70528 whole entry, looked up): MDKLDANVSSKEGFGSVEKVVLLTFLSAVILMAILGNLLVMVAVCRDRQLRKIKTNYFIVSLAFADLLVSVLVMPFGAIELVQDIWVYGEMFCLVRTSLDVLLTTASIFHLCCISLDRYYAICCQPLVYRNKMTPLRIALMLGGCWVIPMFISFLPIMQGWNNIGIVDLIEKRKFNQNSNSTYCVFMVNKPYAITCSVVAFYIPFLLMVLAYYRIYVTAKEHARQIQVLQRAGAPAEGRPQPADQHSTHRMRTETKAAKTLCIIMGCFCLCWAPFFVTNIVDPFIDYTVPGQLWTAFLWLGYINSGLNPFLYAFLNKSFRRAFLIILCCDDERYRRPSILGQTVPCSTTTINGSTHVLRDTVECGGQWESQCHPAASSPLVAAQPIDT
Sequence of rat Serotonin, 5-Hydroxytryptamine Receptor (5HT), Non-Selective Binding, Htr1a (gene 24473) (P19327 whole entry, looked up): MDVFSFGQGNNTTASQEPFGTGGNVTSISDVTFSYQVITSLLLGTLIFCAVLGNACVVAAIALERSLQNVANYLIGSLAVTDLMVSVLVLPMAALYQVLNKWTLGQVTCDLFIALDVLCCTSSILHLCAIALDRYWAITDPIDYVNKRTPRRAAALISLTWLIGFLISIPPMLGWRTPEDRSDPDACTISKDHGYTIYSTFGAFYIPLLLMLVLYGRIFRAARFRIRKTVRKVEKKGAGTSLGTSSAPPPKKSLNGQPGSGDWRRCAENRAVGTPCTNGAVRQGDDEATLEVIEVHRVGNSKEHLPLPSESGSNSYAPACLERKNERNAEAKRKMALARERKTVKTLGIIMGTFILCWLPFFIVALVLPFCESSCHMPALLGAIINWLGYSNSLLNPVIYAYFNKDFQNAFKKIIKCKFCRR
Sequence of rat Adrenergic, Alpha 1, Non-selective Receptor (Adra1), Adra1a (gene 29412) (P43140 whole entry, looked up): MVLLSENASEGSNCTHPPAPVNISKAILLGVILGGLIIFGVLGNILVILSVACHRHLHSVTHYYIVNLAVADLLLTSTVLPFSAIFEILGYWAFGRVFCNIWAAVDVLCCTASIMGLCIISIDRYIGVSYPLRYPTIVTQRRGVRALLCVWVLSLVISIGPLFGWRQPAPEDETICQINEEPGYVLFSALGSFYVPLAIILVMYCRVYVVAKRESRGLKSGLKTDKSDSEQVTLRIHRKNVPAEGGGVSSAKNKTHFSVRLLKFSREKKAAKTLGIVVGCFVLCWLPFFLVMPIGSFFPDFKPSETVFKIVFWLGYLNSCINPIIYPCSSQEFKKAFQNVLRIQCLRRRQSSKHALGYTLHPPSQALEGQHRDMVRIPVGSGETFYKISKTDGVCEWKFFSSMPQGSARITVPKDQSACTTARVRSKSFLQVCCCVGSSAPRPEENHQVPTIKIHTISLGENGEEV
Sequence of rat Histamine Receptor (H3), Hrh3 (gene 85268) (Q9QYN8 whole entry, looked up): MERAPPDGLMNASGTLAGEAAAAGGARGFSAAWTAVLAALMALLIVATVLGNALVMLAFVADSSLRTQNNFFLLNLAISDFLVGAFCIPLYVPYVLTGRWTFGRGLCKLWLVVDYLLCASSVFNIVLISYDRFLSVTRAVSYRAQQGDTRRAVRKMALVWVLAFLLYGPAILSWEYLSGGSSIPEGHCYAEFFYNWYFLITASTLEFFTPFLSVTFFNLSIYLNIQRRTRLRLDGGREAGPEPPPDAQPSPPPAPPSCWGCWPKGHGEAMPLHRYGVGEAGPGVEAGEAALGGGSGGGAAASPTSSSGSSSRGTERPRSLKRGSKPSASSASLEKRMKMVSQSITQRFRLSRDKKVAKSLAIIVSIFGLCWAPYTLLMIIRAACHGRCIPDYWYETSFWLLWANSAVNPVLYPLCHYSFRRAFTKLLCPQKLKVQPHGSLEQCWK
Sequence of Metabotropic glutamate receptor 1 (Rattus norvegicus) (P23385 whole entry, looked up): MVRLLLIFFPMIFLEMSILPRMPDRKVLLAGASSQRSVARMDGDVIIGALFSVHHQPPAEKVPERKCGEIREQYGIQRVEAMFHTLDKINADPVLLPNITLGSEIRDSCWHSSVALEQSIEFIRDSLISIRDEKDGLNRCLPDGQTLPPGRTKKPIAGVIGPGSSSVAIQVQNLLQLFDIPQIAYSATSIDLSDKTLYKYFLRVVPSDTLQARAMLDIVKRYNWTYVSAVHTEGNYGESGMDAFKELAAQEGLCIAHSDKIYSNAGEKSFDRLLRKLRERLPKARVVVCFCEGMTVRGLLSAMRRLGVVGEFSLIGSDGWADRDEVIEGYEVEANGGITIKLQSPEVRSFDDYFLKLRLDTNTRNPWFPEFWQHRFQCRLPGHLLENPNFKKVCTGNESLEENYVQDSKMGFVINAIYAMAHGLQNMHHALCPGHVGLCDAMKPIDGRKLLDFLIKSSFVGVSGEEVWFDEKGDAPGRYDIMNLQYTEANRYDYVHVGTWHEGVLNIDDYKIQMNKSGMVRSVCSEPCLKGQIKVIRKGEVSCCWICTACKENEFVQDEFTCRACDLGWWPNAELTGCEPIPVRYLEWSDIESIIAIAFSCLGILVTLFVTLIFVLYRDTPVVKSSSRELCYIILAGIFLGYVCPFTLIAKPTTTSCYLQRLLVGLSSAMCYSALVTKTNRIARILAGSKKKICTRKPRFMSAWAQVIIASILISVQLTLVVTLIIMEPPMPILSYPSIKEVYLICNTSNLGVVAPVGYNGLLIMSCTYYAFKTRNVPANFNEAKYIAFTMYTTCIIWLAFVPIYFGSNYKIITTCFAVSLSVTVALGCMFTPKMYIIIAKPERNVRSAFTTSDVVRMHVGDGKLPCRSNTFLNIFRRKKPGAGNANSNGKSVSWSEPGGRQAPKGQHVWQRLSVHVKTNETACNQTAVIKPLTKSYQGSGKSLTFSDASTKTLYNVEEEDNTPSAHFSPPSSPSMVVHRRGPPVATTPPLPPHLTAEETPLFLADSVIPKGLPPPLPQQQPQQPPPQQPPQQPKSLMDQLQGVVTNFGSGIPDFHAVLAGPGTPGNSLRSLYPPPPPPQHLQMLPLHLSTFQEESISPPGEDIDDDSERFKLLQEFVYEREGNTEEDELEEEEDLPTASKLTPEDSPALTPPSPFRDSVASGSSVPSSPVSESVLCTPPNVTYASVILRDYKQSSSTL
Sequence of human Opioid Receptor Mu (Opiate Mu), OPRM1 (gene 4988) (P35372 whole entry, looked up): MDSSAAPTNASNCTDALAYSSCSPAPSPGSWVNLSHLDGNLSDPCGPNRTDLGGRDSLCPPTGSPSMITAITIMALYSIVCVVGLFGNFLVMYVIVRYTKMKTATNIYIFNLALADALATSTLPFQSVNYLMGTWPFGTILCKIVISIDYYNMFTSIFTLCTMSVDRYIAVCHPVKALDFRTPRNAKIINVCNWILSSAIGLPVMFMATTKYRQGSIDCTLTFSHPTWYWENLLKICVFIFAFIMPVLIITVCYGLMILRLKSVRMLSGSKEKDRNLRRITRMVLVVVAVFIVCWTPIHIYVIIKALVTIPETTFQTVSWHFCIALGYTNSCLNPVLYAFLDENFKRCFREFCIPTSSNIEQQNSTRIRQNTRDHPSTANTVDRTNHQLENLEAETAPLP
Sequence of rat Corticotropin Releasing Factor Receptor (CRF), Crhr1 (gene 58959) (P35353 whole entry, looked up): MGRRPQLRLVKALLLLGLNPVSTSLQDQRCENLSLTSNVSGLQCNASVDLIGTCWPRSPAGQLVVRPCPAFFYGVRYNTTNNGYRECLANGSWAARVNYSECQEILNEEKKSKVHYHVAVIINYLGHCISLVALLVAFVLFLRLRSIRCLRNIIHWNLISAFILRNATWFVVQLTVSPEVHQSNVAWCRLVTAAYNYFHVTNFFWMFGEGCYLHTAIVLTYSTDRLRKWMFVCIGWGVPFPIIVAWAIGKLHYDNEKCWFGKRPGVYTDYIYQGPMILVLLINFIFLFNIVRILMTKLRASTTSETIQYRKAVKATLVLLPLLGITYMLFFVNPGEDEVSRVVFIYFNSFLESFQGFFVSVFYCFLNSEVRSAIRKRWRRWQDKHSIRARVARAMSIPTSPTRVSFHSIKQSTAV

One experiment deals with mouse Cholecystokinin, CCK1 Receptor (CCKA), Cckar (gene 12425) (UniProt O08786). Kind of experiment: NVS_GPCR_mCCKAPeripheral: NovaScreen (NVS) G Protein-Coupled Receptor Assay for mouse Cholecystokinin, CCK1 Receptor (CCKA) (AID 2283285). On the procedure: (§1) NVS_GPCR_mCCKAPeripheral is a biochemical, single-readout assay that uses extracted gene-proteins from Mouse pancreatic membranes in a tissue-based cell-free assay. Measurements were taken 2 hours after chemical dosing in a 96-well plate.NVS_GPCR_mCCKAPeripheral is one of one assay component(s) measured or calculated from the NVS_GPCR_mCCKAPeripheral assay. It is designed to make measurements of radioligand binding, a form of binding reporter, as detected with scintillation counting signals by Filter-based radiodetection technology.Data from the assay component NVS_GPCR_mCCKAPeripheral was analyzed into 1 assay endpoint. This assay endpoint, NVS_GPCR_mCCKAPeripheral, was analyzed in the positive analysis fitting direction relative to DMSO as the negative control and baseline of activity. Using a type of binding reporter, loss-of-signal activity can be used to understand changes in the binding as they relate to the gene Cckar. Furthermore, this assay endpoint can be referred to as a primary readout, because the performed assay has only produced 1 assay endpoint. To generalize the intended target to other relatable targets, this assay endpoint is annotated to the gpcr intended target family, where the subfamily is rhodopsin-like receptor.
Sequence of mouse Cholecystokinin, CCK1 Receptor (CCKA), Cckar (gene 12425) (O08786 whole entry, looked up): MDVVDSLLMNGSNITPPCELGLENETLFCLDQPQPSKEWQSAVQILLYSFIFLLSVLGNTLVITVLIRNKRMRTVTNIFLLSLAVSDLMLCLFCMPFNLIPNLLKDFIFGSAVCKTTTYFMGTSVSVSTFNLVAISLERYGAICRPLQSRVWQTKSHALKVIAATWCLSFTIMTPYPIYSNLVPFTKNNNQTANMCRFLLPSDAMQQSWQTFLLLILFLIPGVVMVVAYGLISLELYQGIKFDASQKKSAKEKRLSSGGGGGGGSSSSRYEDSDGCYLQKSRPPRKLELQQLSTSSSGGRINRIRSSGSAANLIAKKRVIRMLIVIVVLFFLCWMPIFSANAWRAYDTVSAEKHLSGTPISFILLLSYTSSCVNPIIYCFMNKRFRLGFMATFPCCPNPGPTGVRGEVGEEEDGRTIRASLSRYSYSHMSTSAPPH
Binding assays used specific radioligands (tritiated, iodinated) with non-radioactive competitive displacement ligands in agonist or antagonist protocols (as indicated) and various reference compounds and inhibitors to titrate specific binding to receptors and transporters. Most enzyme assays (CYPs, kinases, phosphatases, proteases, HDACs) used recombinant protein and specific substrates (fluorescence mostly, some colorimetric and radioactive) and inhibitors, followed by a biochemical separation of substrate and product. All assays for the biochemical HTS were initially run in duplicate at a single concentration (10 uM for CYP450 assays and 25 uM for all others). […]
In the case of `C=CCC1=C(C)C(OC(=O)C2C(C=C(C)C)C2(C)C)CC1=O` (stereo unspecified), the AC50 was 25 µM (active) [middle of 4 runs].
`CO/C=C(/C(=O)OC)c1ccccc1Oc1cc(Oc2ccccc2C#N)ncn1`: the molecule was called inactive.
In the case of `C=CCC1=C(C)[C@@H](OC(=O)[C@@H]2[C@@H](C=C(C)C)C2(C)C)CC1=O`, the AC50 is 19.9 µM (active).

The subject of another experiment is rabbit Platelet Activating Factor Receptor (PAF), gene 100354046. Put plainly: NVS_GPCR_rabPAF: NovaScreen (NVS) G Protein-Coupled Receptor Assay for rabbit Platelet Activating Factor Receptor (PAF) (AID 2283287). On the procedure:
as §1, with “NVS_GPCR_rabPAF” for “NVS_GPCR_mCCKAPeripheral”, “Rabbit platelets” for “Mouse pancreatic membranes”, “1 hour” for “2 hours”, “48-well plate.NVS_GPCR_rabPAF” for “96-well plate.NVS_GPCR_mCCKAPeripheral”, “NVS_GPCR_rabPAF,” for “NVS_GPCR_mCCKAPeripheral,”, “PTAFR.” for “Cckar.”
Binding assays used specific radioligands (tritiated, iodinated) with non-radioactive competitive displacement ligands in agonist or antagonist protocols (as indicated) and various reference compounds and inhibitors to titrate specific binding to receptors and transporters. Most enzyme assays (CYPs, kinases, phosphatases, proteases, HDACs) used recombinant protein and specific substrates (fluorescence mostly, some colorimetric and radioactive) and inhibitors, followed by a biochemical separation of substrate and product. All assays for the biochemical HTS were initially run in duplicate at a single concentration (10 uM for CYP450 assays and 25 uM for all others). […] Each assay was run with positive and negative controls, and concurrent controls on every plate. The follow-up (secondary) screen tested active chemical-pairs in concentration series, as well as a few additional assays not tested in the primary screen, some selected negative inactives, and several cases re-run in the concentration series for confirmatory purposes.
As for `CC(C)Oc1cc(-n2nc(C(C)(C)C)oc2=O)c(Cl)cc1Cl`, the AC50 is 9.82 µM (active).
`CNC(=S)S`: the result was inactive.
With `CCCC1COC(Cn2cncn2)(c2ccc(Cl)cc2Cl)O1` (stereo unspecified), the AC50 was 14.4 µM (active).
On to `Fc1ccc(Oc2ccnc3cc(Cl)cc(Cl)c23)cc1`, for which the molecule was classed as inactive.
Turning to `CCc1nn(C)c(C(=O)NCc2ccc(C(C)(C)C)cc2)c1Cl`, the outcome was inactive.
As for `COC(=O)C(C)Oc1ccc(Oc2ccc(Cl)cc2Cl)cc1` (stereo unspecified), the call was inactive.
With `CCCCC(CC)COC(=O)c1ccccc1C(=O)OCC(CC)CCCC` (stereo unspecified), the call was inactive.
`CO/C=C(/C(=O)OC)c1ccccc1Oc1cc(Oc2ccccc2C#N)ncn1`: the AC50 was 13.9 µM (active) and 15.7 µM (active).
On to `C=CCC1=C(C)[C@@H](OC(=O)[C@@H]2[C@@H](C=C(C)C)C2(C)C)CC1=O`, for which the AC50 was 25 µM (active).

Another experiment addresses rat Adrenergic, Alpha 1, Non-selective Receptor (Adra1), Adra1a (gene 29412) (UniProt P43140). Put plainly: NVS_GPCR_rAdra1_NonSelective: NovaScreen (NVS) G Protein-Coupled Receptor Assay for rat Adrenergic, Alpha 1, Non-selective Receptor (Adra1) (AID 2283289). The procedure, abridged:
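Rat forebrain membranes; radioligand displacement read by filter-based scintillation counting 1 h after dosing. Primary screen in duplicate at 25 uM; hits (e.g. ≥30% inhibition) rerun as concentration–response to 50 uM max. Fitted versus DMSO.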
For the molecule `CCCCOC(=O)c1ccccc1C(=O)OCCCC`, the call was inactive.
As for `COc1ccc(C(c2ccc(OC)cc2)C(Cl)(Cl)Cl)cc1`, the molecule was classed as inactive.
For `Cc1c(F)c(F)c(COC(=O)C2C(/C=C(\Cl)C(F)(F)F)C2(C)C)c(F)c1F` (stereo unspecified), the molecule was called inactive.

A further experiment deals with human Opioid Receptor Mu (Opiate Mu), OPRM1 (gene 4988) (UniProt P35372). Kind of experiment: NVS_GPCR_hOpiate_mu: NovaScreen (NVS) G Protein-Coupled Receptor Assay for human Opioid Receptor Mu (Opiate Mu) (AID 2283290).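 Further: hits lower bound tracer signal versus DMSO meaning displacement of the ligand.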 A digest of the protocol:
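Here, radioligand binding to CHO-extracted receptor was measured after 2.5 h using filter-based scintillation detection. Initial single-concentration screening used 25 uM in duplicate with plate controls; confirmed actives went to concentration-response testing.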
As for `CNC(=S)S`, the outcome was inactive.
In the case of `CCOP(=S)(OCC)SCn1c(=O)oc2cc(Cl)ccc21`, the AC50 was 19.2 µM (active).
Turning to `CCCC1COC(Cn2cncn2)(c2ccc(Cl)cc2Cl)O1` (stereo unspecified), the AC50 is 8.68 µM (active).
As to `CS/C(C)=N/OC(=O)N(C)SN(C)C(=O)O/N=C(\C)SC`, the outcome was inactive.
As for `CN(C)C(=S)SSC(=S)N(C)C`, the half-maximal activity concentration (AC50) is 5.29 µM (active).
With `COC(=O)N(OC)c1ccccc1COc1ccn(-c2ccc(Cl)cc2)n1`, the AC50 is 0.879 µM (active).
For the molecule `CCCCNC(=O)OCC#CI`, the AC50 was 9.57 µM (active) and 6.68 µM (active).
For `C=CCC1=C(C)C(OC(=O)C2C(C=C(C)C)C2(C)C)CC1=O` (stereo unspecified), the outcome was inactive.
Still for that read-out and setting: the result for `COc1ccc(C(c2ccc(OC)cc2)C(Cl)(Cl)Cl)cc1` reads “inactive”.
Take `CC1COC(Cn2cncn2)(c2ccc(Oc3ccc(Cl)cc3)cc2Cl)O1` (stereo unspecified): the AC50 was 1.88 µM (active).
In the case of `CO/C=C(/C(=O)OC)c1ccccc1Oc1cc(Oc2ccccc2C#N)ncn1`, the result was inactive.
Same read-out and setting: the result for `N#CC(CCc1ccc(Cl)cc1)(Cn1cncn1)c1ccccc1` (stereo unspecified) reads “inactive”.
Regarding `O=C(Nc1ccccc1)Nc1ccnc(Cl)c1`, the AC50 was 6.97 µM (active).

The target of a further experiment is guinea pig Bradykinin Receptor B2 (BK2), BDKRB2 (gene 100135486) (UniProt O70526). Kind of experiment: NVS_GPCR_gBK2: NovaScreen (NVS) G Protein-Coupled Receptor Assay for guinea pig Bradykinin Receptor B2 (BK2) (AID 2283292). The procedure, abridged: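 Radioligand displacement on guinea pig ileum membranes for 1 h, read by filter-based scintillation counting; loss of signal relative to DMSO. Compounds were screened in duplicate at 25 uM, and those passing the threshold were retested in concentration-response up to 50 uM.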
Sequence of guinea pig Bradykinin Receptor B2 (BK2), BDKRB2 (gene 100135486) (O70526 whole entry, looked up): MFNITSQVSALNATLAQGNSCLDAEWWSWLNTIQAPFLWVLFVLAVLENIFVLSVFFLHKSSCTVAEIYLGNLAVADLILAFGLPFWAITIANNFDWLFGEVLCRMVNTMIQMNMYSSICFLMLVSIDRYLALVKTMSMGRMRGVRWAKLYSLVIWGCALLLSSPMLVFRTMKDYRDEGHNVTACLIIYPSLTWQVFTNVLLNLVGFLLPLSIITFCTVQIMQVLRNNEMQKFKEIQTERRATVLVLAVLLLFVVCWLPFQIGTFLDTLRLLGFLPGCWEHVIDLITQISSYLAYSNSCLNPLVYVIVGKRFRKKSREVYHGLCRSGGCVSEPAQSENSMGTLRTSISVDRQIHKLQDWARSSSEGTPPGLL
With `O=C(O)c1nc(Cl)ccc1Cl`, the outcome was inactive.
On to `CCCN(CCC)c1c([N+](=O)[O-])cc(S(N)(=O)=O)cc1[N+](=O)[O-]`, for which the outcome was inactive.
In the case of `CO/C=C(/C(=O)OC)c1ccccc1Oc1cc(Oc2ccccc2C#N)ncn1`, the outcome was inactive.

A further experiment has as its target guinea pig Serotonin, 5-Hydroxytryptamine Receptor 4 (5HT4), HTR4 (gene 100135548) (UniProt O70528). Kind of experiment: NVS_GPCR_g5HT4: NovaScreen (NVS) G Protein-Coupled Receptor Assay for guinea pig Serotonin, 5-Hydroxytryptamine Receptor 4 (5HT4) (AID 2283294). A digest of the protocol:
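Guinea pig striatal membranes; radioligand competitive displacement, filtration and scintillation counting after 1 h. Primary screen in duplicate at 25 uM; actives then tested in concentration series; loss of binding signal fitted relative to DMSO.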
As to `Oc1ccccc1-c1ccccc1`, the call was inactive.
With `CON(C)C(=O)Nc1ccc(Cl)c(Cl)c1`, the AC50 is 12.4 µM (active).
Still for that read-out and setting: in the case of `CCCCNC(=O)OCC#CI` it was 13.7 µM (active) and 25 µM (active).
As for `CC1COC(Cn2cncn2)(c2ccc(Oc3ccc(Cl)cc3)cc2Cl)O1` (stereo unspecified), the molecule was called inactive.
As for `CO/C=C(/C(=O)OC)c1ccccc1Oc1cc(Oc2ccccc2C#N)ncn1`, the call was inactive.
For `O=C(Nc1ccccc1)Nc1ccnc(Cl)c1`, the AC50 is 9.9 µM (active).

In a further experiment the target is rat Serotonin, 5-Hydroxytryptamine Receptor (5HT), Non-Selective Binding, Htr1a (gene 24473) (UniProt P19327). Kind of experiment: NVS_GPCR_r5HT_NonSelective: NovaScreen (NVS) G Protein-Coupled Receptor Assay for rat Serotonin, 5-Hydroxytryptamine Receptor (5HT), Non-Selective Binding (AID 2283295). A digest of the protocol:
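Radioligand displacement on rat cortical membranes, 1 h incubation, filter-based scintillation counting. Primary duplicates at 25 uM, actives retested in concentration series; loss of signal fitted against DMSO as baseline.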
For the molecule `CS/C(C)=N/OC(=O)N(C)SN(C)C(=O)O/N=C(\C)SC`, the call was inactive.
For the molecule `COc1nc(NC(C)C)nc(NC(C)C)n1`, the molecule was called inactive.
For `C=CCC1=C(C)[C@@H](OC(=O)[C@@H]2[C@@H](C=C(C)C)C2(C)C)CC1=O`, the outcome was inactive.
As to `O=C(Nc1ccccc1)Nc1ccnc(Cl)c1`, the concentration at half-maximal activity (AC50) was 17 µM (active).

Another experiment deals with rat Corticotropin Releasing Factor Receptor (CRF), Crhr1 (gene 58959) (UniProt P35353). Put plainly: NVS_GPCR_rCRF: NovaScreen (NVS) G Protein-Coupled Receptor Assay for rat Corticotropin Releasing Factor Receptor (CRF) (AID 2283300). The procedure, abridged:
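Rat cortical membranes used as receptor source in a radioligand competitive displacement binding assay; scintillation read 2 h after dosing. Primary screen run in duplicate at 25 uM; loss of signal versus DMSO baseline indicates binding.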
For `CNC(=S)S`, the outcome was inactive.
On the same count and under the same terms, in the case of `CCNc1nc(Cl)nc(NC(C)C)n1` it was “inactive”; in that of `N#Cc1nn(-c2c(Cl)cc(C(F)(F)F)cc2Cl)c(N)c1S(=O)C(F)(F)F` (stereo unspecified), “inactive”.

The next experiment deals with rat Histamine Receptor (H3), Hrh3 (gene 85268) (UniProt Q9QYN8). Kind of experiment: NVS_GPCR_rH3: NovaScreen (NVS) G Protein-Coupled Receptor Assay for rat Histamine Receptor (H3) (AID 2283303). A digest of the protocol:
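Rat forebrain membranes incubated 1 h with compound; radioligand displacement measured by filter-based scintillation counting. Single-concentration duplicates at 25 µM, then concentration-response up to 50 µM, relative to DMSO.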
Take `CS/C(C)=N/OC(=O)N(C)SN(C)C(=O)O/N=C(\C)SC`: the AC50 was 2 µM (active).
With `CCCCNC(=O)OCC#CI`, the AC50 was 4.99 µM (active) and 6.92 µM (active).
Turning to `Cc1ccc(-c2c(Cl)nc(C#N)n2S(=O)(=O)N(C)C)cc1`, the AC50 was 5.9 µM (active).
For the molecule `N#CC(CCc1ccc(Cl)cc1)(Cn1cncn1)c1ccccc1` (stereo unspecified), the molecule was called inactive.

In another experiment the target is Metabotropic glutamate receptor 1 (Rattus norvegicus) (UniProt P23385). Put plainly: NVS_GPCR_rmMGluR1: NovaScreen (NVS) G Protein-Coupled Receptor Assay for rat Glutamate Metabotropic Receptor 1 (MGluR1) (AID 2283305). A digest of the protocol:
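Rat cerebellum membrane preparation, radioligand displacement binding read by filter-based scintillation counting 1 hour after dosing. Initial duplicate single-point screen at 25 uM, then concentration-response up to 50 uM; loss of signal versus DMSO baseline scored.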
With `CCCCNC(=O)OCC#CI`, the AC50 is 19.2 µM (active) and 1.24 µM (active).
For the molecule `COc1cnc(OC)n2nc(NS(=O)(=O)c3c(OCC(F)F)cccc3C(F)(F)F)nc12`, the call was inactive.
The same measure, in the same setting: in the case of `Cc1c(F)c(F)c(COC(=O)C2C(/C=C(\Cl)C(F)(F)F)C2(C)C)c(F)c1F` (stereo unspecified) it was “inactive”.
